The results in this text go back to ChEMBL document CHEMBL3988442, “University of Dundee, Small-Polar-MMV Screening Library” (2021).

Holding throughout (design): scale not given: direction of the effect not stated beside the values
The target of experiment [1] is Protein translocase subunit SecA (Escherichia coli (strain K12)) (UniProt P10408). In words: Assay to Identify E. coli SecA ATPase Inhibitors. The format is functional. Conditions: 30 µM.
The target of experiment [2] is T1, Ubiquitin-activating enzyme e1, putative (Leishmania donovani (strain BPK282A1)) (UniProt E9BSI1).
T1 sequence (whole entry): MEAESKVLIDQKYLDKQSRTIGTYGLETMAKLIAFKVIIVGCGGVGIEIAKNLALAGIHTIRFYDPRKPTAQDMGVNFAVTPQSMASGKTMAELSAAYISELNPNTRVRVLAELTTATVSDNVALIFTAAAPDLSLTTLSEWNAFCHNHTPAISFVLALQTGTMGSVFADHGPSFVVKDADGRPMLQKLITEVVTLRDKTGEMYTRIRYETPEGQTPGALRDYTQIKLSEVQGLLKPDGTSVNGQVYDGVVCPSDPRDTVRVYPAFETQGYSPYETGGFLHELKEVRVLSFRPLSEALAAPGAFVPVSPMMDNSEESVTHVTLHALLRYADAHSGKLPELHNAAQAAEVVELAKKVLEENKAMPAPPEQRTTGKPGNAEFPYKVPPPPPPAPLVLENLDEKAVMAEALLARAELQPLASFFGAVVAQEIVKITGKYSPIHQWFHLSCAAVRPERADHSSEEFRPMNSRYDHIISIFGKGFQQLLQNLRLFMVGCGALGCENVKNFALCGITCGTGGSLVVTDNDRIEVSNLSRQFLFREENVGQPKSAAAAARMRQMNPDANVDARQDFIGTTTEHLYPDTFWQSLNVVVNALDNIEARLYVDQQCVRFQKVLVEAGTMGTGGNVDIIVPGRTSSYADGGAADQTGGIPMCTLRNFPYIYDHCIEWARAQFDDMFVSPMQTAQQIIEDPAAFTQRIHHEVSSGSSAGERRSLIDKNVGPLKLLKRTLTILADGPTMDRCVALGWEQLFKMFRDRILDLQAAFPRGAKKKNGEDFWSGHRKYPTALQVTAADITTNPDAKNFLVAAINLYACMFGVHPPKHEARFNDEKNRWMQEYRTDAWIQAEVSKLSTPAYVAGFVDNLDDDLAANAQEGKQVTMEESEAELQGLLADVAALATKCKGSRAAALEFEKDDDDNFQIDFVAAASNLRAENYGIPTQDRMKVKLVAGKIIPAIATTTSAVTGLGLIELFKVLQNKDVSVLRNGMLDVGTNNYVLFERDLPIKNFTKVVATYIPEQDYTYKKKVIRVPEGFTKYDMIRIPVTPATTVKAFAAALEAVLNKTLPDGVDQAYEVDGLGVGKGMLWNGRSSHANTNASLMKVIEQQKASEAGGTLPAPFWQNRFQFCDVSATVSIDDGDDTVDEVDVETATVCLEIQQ
In words: Leishmania donovani Ubiquitin Activating Enzyme (LdE1). It counts as functional. Conditions: 30 µM.

Experiment [3] has as its target AMP-activated protein kinase, AMPK (Homo sapiens) (UniProt P54646+O43741+P54619+Q9UGJ0+Q9Y478+Q13131+Q9UGI9). In words: AMP-dependent Kinase enzyme assay. An in vitro enzyme assay that detects ADP turnover that is directly proportional to AMPK activity. This uses naive AMPK that is activated during the assay with MK-8722. It counts as functional. The following applies: 30 µM.

Experiment [4] addresses Sialic acid-binding Ig-like lectin 9 (Homo sapiens) (UniProt Q9Y336). In words: Hs-Siglec9 ALPHAscreen SOP 20170721. Conditions: 10 µM. (In general: Alpha assays give light when donor and acceptor beads are brought close together.)
A further experiment has as its system Trypanosoma cruzi. In words: Trypanosoma cruzi phosphomannomutase and mannose-1-phosphate guanylyltransferase assay. The format is functional. The following applies: 10 µM.
Experiment [5] concerns the target T2, Arginase-2, mitochondrial (Homo sapiens) (UniProt P78540).
T2 sequence (whole entry): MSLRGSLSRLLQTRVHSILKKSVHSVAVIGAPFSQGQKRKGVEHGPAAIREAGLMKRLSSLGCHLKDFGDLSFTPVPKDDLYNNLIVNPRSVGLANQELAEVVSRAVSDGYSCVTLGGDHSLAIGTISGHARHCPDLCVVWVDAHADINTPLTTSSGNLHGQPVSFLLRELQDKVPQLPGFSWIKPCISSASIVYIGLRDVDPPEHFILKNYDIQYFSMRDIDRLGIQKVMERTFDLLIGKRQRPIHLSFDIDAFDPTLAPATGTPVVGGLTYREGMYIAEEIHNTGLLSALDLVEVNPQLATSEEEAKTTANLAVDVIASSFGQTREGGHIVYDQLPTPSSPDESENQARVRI
In words: in vitro enzyme assay to detect the production of urea directly proportional to the activity of Arginase II. Note: in the data most compounds retested in dose-response had high values. The format is functional. The following applies: 33.3 µM.

In experiment [6] the target is T3, Proteasome subunit beta (Trypanosoma cruzi) (UniProt O96673).
T3 sequence (whole entry): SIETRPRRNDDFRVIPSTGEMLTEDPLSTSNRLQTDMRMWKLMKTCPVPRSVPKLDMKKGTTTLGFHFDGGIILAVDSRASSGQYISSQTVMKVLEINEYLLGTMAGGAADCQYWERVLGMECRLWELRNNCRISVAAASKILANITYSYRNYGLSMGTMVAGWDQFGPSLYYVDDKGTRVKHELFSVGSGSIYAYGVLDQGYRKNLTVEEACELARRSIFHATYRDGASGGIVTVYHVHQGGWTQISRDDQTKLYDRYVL
In words: Trypanosoma cruzi proteasome chymotrypsin-like activity (TcProtChymo) assay. Note: in the data most compounds retested in dose-response had high values. The format is functional. The following applies: 9.37 µM.

The next experiment is filed under the species Homo sapiens. Kind of experiment: To identify inhibition of the IFN signalling (Jak-Stat) pathway via expression of an eGFP reporter gene under the control of an IFN-stimulated response element (ISRE) containing MxA promoter. The format is functional. Conditions: 30 µM. For orientation: Reporter assays use an easily measured gene product as a stand-in for the process of interest.

Experiment [7] has as its target T4, Tyrosyl-tRNA synthetase, putative (Trypanosoma cruzi (strain CL Brener)) (UniProt Q4DSP6).
T4 sequence (whole entry): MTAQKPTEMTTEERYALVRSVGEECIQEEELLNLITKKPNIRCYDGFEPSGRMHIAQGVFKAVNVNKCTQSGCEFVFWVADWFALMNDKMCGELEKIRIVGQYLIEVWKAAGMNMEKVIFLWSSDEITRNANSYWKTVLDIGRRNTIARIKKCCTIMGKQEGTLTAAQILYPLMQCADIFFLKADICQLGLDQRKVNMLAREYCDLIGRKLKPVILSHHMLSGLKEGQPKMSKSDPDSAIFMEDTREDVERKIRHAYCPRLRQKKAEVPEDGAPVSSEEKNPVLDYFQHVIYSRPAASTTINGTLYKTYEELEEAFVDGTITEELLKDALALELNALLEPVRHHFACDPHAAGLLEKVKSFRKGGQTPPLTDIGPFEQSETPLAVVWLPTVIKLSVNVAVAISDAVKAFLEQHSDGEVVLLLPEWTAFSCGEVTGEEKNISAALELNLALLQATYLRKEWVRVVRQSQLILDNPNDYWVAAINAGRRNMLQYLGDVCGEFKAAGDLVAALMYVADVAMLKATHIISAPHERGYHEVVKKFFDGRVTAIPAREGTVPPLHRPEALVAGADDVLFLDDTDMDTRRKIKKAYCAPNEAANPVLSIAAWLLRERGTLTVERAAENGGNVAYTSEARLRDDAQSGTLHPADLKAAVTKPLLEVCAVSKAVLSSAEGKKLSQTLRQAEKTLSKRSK
Kind of experiment: Trypanosoma cruzi tyrosyl tRNA synthetase (TcYRS) _High Tyrosine SOP. Note: in the data most compounds retested in dose-response had high values. It counts as functional. Conditions: 30 µM.

Experiment [8] deals with T4, Tyrosyl-tRNA synthetase, putative (Trypanosoma cruzi (strain CL Brener)). In words: Trypanosoma cruzi tyrosyl tRNA synthetase (TcYRS) SOP. The format is functional. The following applies: 30 µM.
Experiment [9] addresses Chromo domain-containing protein 1 (Saccharomyces cerevisiae (strain ATCC 204508 / S288c) (Baker's yeast)) (UniProt P32657). Kind of experiment: ScCHD-1 Enzyme Inhibition Assay. Note: in the data most compounds retested in dose-response had high values. The format is functional. The following applies: 30 µM.

For some assays here: Results with a measured potency or affinity are listed apart.

Sequence of Sialic acid-binding Ig-like lectin 9 (Homo sapiens) (Q9Y336 whole entry): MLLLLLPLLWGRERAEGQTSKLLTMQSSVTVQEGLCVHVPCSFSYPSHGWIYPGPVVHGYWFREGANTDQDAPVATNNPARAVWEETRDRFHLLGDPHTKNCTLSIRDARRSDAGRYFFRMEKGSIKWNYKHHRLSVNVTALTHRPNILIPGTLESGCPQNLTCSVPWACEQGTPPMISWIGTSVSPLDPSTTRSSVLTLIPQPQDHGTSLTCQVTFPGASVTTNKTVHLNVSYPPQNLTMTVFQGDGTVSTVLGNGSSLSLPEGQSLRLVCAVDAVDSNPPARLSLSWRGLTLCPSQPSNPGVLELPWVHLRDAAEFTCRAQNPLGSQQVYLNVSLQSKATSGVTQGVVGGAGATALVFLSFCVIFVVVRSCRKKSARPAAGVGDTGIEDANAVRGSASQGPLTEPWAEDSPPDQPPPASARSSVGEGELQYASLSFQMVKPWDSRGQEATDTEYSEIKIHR
Sequence of Protein translocase subunit SecA (Escherichia coli (strain K12)) (P10408 whole entry): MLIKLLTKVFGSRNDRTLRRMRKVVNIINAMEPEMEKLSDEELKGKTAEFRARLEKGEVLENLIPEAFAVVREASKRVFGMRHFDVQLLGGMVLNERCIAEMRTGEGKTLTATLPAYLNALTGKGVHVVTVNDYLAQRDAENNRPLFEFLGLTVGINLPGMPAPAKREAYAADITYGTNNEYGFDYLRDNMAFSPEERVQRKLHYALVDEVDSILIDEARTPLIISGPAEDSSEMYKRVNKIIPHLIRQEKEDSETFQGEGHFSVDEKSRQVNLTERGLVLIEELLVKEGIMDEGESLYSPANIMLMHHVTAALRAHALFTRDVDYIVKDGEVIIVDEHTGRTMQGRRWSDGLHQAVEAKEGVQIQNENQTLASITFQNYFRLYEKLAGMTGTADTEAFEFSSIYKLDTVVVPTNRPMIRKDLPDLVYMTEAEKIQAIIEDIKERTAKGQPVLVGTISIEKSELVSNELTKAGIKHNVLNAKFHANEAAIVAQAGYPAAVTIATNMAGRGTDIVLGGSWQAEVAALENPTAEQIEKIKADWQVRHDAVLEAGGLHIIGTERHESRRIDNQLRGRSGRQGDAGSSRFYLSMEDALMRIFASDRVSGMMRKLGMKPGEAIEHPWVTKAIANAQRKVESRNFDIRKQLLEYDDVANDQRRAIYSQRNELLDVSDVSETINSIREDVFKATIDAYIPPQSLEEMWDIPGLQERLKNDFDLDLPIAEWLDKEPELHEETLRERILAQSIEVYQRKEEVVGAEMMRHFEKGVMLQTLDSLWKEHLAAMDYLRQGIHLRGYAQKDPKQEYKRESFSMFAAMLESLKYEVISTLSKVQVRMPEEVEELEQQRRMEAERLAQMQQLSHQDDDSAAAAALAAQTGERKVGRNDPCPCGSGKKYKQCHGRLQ
Sequence of Chromo domain-containing protein 1 (Saccharomyces cerevisiae (strain ATCC 204508 / S288c) (Baker's yeast)) (P32657 whole entry, the tested form may be a part): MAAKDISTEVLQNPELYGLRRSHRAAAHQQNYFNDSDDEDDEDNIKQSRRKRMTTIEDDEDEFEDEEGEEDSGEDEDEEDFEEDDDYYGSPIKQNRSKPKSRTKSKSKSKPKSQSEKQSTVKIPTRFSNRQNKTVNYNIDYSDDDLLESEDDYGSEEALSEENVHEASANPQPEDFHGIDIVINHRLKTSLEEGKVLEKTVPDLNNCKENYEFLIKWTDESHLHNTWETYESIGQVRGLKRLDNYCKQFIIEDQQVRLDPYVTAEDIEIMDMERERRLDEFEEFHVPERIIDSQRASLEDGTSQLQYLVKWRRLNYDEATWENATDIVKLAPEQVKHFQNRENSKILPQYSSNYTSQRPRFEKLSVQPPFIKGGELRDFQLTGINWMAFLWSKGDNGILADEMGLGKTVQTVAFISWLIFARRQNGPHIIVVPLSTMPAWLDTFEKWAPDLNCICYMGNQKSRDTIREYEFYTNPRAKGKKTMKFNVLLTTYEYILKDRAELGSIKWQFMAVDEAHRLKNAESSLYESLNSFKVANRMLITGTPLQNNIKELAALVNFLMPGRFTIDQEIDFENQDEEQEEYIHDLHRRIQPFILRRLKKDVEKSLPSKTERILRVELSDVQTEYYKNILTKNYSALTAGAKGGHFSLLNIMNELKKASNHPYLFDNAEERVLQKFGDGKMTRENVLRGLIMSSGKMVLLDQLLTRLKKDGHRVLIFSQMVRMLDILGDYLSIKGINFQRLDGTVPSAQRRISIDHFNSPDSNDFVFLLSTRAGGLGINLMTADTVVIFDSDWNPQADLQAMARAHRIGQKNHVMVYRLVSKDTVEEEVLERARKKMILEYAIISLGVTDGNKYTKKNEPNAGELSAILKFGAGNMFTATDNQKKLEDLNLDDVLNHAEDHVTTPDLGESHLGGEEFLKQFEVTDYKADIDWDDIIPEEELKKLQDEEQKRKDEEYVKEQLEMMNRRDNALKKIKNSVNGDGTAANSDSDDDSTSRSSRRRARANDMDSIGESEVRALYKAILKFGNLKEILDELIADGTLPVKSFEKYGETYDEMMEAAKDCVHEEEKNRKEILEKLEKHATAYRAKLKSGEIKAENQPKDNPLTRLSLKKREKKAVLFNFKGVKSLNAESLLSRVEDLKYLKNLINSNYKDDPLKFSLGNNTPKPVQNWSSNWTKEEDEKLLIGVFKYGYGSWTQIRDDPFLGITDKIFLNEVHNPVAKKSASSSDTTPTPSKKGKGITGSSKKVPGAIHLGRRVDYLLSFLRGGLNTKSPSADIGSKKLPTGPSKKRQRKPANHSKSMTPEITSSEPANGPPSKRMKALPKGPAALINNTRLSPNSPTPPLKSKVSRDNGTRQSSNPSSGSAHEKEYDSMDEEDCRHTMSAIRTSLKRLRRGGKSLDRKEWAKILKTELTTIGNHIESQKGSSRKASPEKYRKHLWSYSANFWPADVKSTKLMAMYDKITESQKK

Turning to `CCc1nc(CN2CCCC(NCc3cc(C)no3)C2)no1` (stereo not given), the Percent Effect is -1.34% in experiment [1]; -28.6% in [2]; 1.07% in experiment [3]; -1.38% in experiment [4]; 3.82% with Trypanosoma cruzi; -3.16% in experiment [5]. Moreover, the Percent Effect in experiment [6] was 5.42%; in the experiment listed under Homo sapiens, 5.74%; in [7], 3.81%; in experiment [8], 7.06%; in experiment [9], -11.5%.
Turning to `Cn1cc(C(=O)NC[C@@H]2OC[C@H]3CN(S(C)(=O)=O)CC[C@H]32)cn1`, the Percent Effect in experiment [1] was -0.605%; in [2], -74%; in experiment [3], -4.74%; in [4] it was 17%; with Trypanosoma cruzi, 7.74%; in experiment [5], -1.6%. Further, the Percent Effect was 11% in [6]; 9.87% in the experiment filed under Homo sapiens; 5.21% in [7]; 1.24% in [8]; -6.34% in experiment [9].
`CC(C)(C(=O)NCC1CC1)c1ccccc1F`: the Percent Effect in experiment [1] was -8.21%; in [2], 4.17%; in experiment [3] it was -4.88%; in experiment [4], 2.97%; in the experiment on Trypanosoma cruzi, -4.18%; in experiment [5] it was 0.442%. The Percent Effect in experiment [6] is 15.6%; in the experiment listed under Homo sapiens, -2.36%; in experiment [7], 2.1%; in [8], 2.56%; in experiment [9] it was -3.44%.
Turning to `O=C(NCC1CCOC1)N1CCN(Cc2ccc3c(c2)CCO3)CC1` (stereo not given), the Percent Effect is -2.3% in [1]; 15.8% in experiment [2]; -4.31% in [3]; -5.79% in experiment [4]; 2.33% with Trypanosoma cruzi; -5.4% in [5]. Also, the Percent Effect in experiment [6] is 4.99%; in the experiment listed under Homo sapiens it was -17.4%; in [7], 9.36%; in [8], 23.5%; in experiment [9], -7.08%.
Turning to `CCOc1ccnc(N2CCN(C(=O)C(C)(C)C#N)CC2)n1`, the Percent Effect was -5.28% in [1]; 15.8% in experiment [2]; -6.59% in [3]; -2.59% in experiment [4]; -4.39% in the experiment on Trypanosoma cruzi; 1.8% in [5]. Also, the Percent Effect in experiment [6] was 4.99%; in the experiment listed under Homo sapiens, 6.24%; in experiment [7], 1.48%; in [8], 6.17%; in [9] it was -2.03%.
In the case of `O=C(c1ccc[nH]1)N1C[C@H]2CC[C@@H]1CN(c1ncccn1)C2`, the Percent Effect is -5.19% in [1]; 5.2% in [2]; 7.19% in experiment [3]; 11.1% in experiment [4]; 2.26% with Trypanosoma cruzi; -9.65% in [5]. Besides, the Percent Effect in [6] was 6.49%; in the experiment filed under Homo sapiens, -14.3%; in [7] it was 6.45%; in experiment [8], 13.6%; in experiment [9] it was -0.0272%.
With `CCc1nc(C2CCCN(C(=O)CN(C)S(C)(=O)=O)C2)no1` (stereo not given), the Percent Effect in [1] was -5.19%; in experiment [2], 18.2%; in experiment [3], -2.51%; in experiment [4] it was -7.32%; in the experiment on Trypanosoma cruzi it was 6.95%; in experiment [5], -2.32%. In addition, the Percent Effect was 9.3% in [6]; 0.959% in the experiment filed under Homo sapiens; 6.67% in [7]; 21.2% in [8]; -25.7% in experiment [9].
`Cc1cnn(CC(C)NCc2ccc(-n3cccn3)cc2)c1` (stereo not given): the Percent Effect in [1] was -1.91%; in experiment [2] it was 1.27%; in experiment [3], 2.55%; in experiment [4], -4.21%; with Trypanosoma cruzi it was -3.18%; in experiment [5] it was 0.645%. Further, the Percent Effect in experiment [6] was -0.858%; in the experiment filed under Homo sapiens, -0.795%; in [7], 0%; in experiment [8], -12.7%; in [9], -18.2%.
With `Cc1cnn(CCNCC(=O)NCC2(c3ccccc3)CCC2)c1`, the Percent Effect was -3.26% in experiment [1]; 10.4% in experiment [2]; 0.236% in experiment [3]; -13.1% in experiment [4]; -5.19% in the experiment with Trypanosoma cruzi; -3.58% in experiment [5]. For the same compound, the Percent Effect was 12.4% in experiment [6]; 11.5% in the experiment listed under Homo sapiens; 12.4% in experiment [7]; 14.1% in experiment [8]; -19.9% in [9].
As to `Cn1nnc2c1CCN(Cc1ccccc1)C2COCC1CC1` (stereo not given), the Percent Effect in [1] is -1.15%; in experiment [2] it was 2.67%; in experiment [3] it was -10.3%; in [4], -0.164%; in the experiment with Trypanosoma cruzi it was 3.15%; in experiment [5], 2.1%. Further, the Percent Effect in experiment [6] is 5.9%; in the experiment listed under Homo sapiens, 8.15%; in experiment [7] it was 14.9%; in experiment [8], 24.4%; in experiment [9], -11.1%.
